# Source: PubChem BioAssay
# AmpC inh no detg: inhibitors of E. coli AmpC beta-lactamase without detergent | P00811 | AmpC nitrocefin hydrolysis, absorbance 480 nm, 0.0001% Triton | Potency, µM (doses to about 57.1 µM), inactives show top-dose activity change, negative = inhibition, usual class: inhibitors | hit rate 0.52% among 330,000 | AID 485341;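 also: plate controls were no compound for no effect and no enzyme for full effect; nearly all actives have a fitted effect of over 20% in size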
# Target sequence (P00811 whole entry, looked up): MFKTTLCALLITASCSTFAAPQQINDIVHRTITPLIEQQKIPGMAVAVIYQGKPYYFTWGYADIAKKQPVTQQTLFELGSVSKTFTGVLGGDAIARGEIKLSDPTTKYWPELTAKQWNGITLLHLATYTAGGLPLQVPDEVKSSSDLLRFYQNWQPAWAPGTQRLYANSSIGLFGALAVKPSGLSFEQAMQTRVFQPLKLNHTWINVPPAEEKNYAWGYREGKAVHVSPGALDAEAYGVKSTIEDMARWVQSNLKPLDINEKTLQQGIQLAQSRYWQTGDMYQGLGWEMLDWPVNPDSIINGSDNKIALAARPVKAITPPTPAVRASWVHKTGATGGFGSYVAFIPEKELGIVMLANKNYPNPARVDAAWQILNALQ
#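 20 mM phosphate pH 7.0 + 0.01% (detergent screen) or 0.0001% Triton X-100; 5.3 nM AmpC reagent; cpd preinc 15 min RT; nitrocefin (800 uM stock) to start; A480 q20 s × 4 min; Activity was normalised to no-enzyme and no-compound control wells.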
# Sm TGR inh: S. mansoni TGR enzyme inhibition. Q962Y6. purified TGR, DTNB reduction, TNB absorbance 405 nm. Potency, µM (top dose mostly 114 µM), without a hit: at the highest dose activity change, negative = inhibition, hits mostly inhibitors. hit rate 3% among 360,000; also: nearly all actives have a fitted effect of over 60% in size
#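 TGR 20 nM + NADPH 100 uM (dispensed conc.), cpd preinc 15 min RT; start with NADPH (500 uM addition) then DTNB (15 mM addition). Kinetic TNB absorbance, 405 nm filter. Four-parameter Hill fit across titration.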
# AmpC detergent: AmpC beta-lactamase inhibition with detergent present. AmpC hydrolysis of nitrocefin, absorbance 480 nm, 0.01% Triton. Potency, µM (titrated, usually from 114 µM), without a hit: top-dose activity change, negative = inhibition, most hits filed as inhibitors. hit rate 0.041% among 370,000;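 also: 0% = no-compound wells and -100% = no-enzyme wells; nearly all actives have a fitted effect of over 25% in size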
#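 20 mM phosphate pH 7.0 + 0.01% (detergent screen) or 0.0001% Triton X-100; 5.3 nM AmpC reagent; cpd preinc 15 min RT; nitrocefin (800 uM stock) to start; A480 q20 s × 4 min; Activity was normalised to no-enzyme and no-compound control wells.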
# Active calls of the source: *; ? = inconclusive; . = no result shown. Compounds with a hit are over-represented: about 3.3% of the library has one in this group of screens. Calls follow the shape of the dose curve; as a rule, active = well fitted curve in the direction sought with a large enough effect; inconclusive = small, poorly fitted or top-dose-only effect, or another doubt; inactive = no such curve, though single readings can be large; an effect the other way counts as inactive or inconclusive. Unless noted, % is scaled to controls: 0 for no effect and ±100 for the full control effect; potency is read from the fitted curve at half-maximal effect.
SMILES,AmpC inh no detg,Sm TGR inh,AmpC detergent
CCOC(=O)c1cccc(-c2ccc(C=O)o2)c1,-3%,50µM*,0%
CCC(=O)N1CCC2(CC1)Oc1ccc(Cl)cc1C(=O)C21CC(c2ccccc2)=NO1 (configuration not stated),150%,-24%,1%
COc1ccc(S(=O)(=O)N2CCN(C(=O)C3COc4ccccc4O3)CC2)cc1 (configuration not stated),-26%,18µM*,0%
Fc1ccc(N2CCN(c3ncnc4nc[nH]c34)CC2)cc1,20µM*,-1%,?
COc1ccc(NC(=O)/C=C/c2cc(OC)c(OC)c(OC)c2)cn1,-9%,45µM*,1%
O=c1c(C(c2c(O)nc3n(c2=O)CCS3)c2cccc3ccccc23)c(O)nc2n1CCS2,-23%,?,0%
Cc1onc(-c2ccccc2Cl)c1C(=O)NCc1ccco1,-13%,45µM*,?
O=C1c2oc3ccc(Cl)cc3c(=O)c2C(c2ccccn2)N1CCCN1CCOCC1 (configuration not stated),50%,13µM*,?
O=C(NCCc1ccccc1)C1COc2ccccc2O1 (configuration not stated),0%,-24%,-5%
CCC(C(=O)NCCCN1CCN(C)CC1)n1nc(C)n2c(cc3occc32)c1=O (configuration not stated),5%,?,3%
O=C(CCl)N=c1sccn1Cc1ccccc1Cl,-18%,0%,-7%
CCCCCC(=O)NNC(=S)NC(=O)c1cccc([N+](=O)[O-])c1,-5%,1.6µM*,-6%
O=C(c1cc2nc(-c3ccco3)cc(C(F)(F)F)n2n1)N1CCc2ccccc2C1,3%,50µM*,6%
CC1(C)S[C@@H]2[C@H](NC(=O)Cc3ccccc3)C(=O)N2[C@H]1C(=O)O,1%,5%,2%
CCn1c(C(=O)N2CCC(C(=O)N3CCN(c4cccc(C)c4C)CC3)CC2)cc2sccc21,.,1%,2%
Cn1cc(CN2CCc3ccccc3C2)c2ccccc21,-19%,?,2%
Cc1sc2nc(COC(=O)c3ccc(Cl)c(N)c3)[nH]c(=O)c2c1C,-39%,-10%,-4%
Cc1ccc(-c2[nH]ncc2/C=N/n2c(COc3ccccc3C)nc3ccccc3c2=O)cc1,8.9µM*,7%,-9%
O=C(CCNc1ccccc1)c1ccc2c(c1)OCO2,-32%,2.2µM*,4%
C/C(=N/NC(=O)CNC(=O)COc1ccccc1)c1ccc(Cl)cc1,-23%,-2%,-7%
COc1ccc(CN2CCN(Cc3cccn3-c3ncccn3)CC2CCO)c(C)c1C (configuration not stated),93%,-24%,6%
Cc1cc(NS(=O)(=O)c2ccc(NC(NC(=O)C(C(F)(F)F)C(F)(F)F)(C(F)(F)F)C(F)(F)F)cc2)no1,-15%,13µM*,?
CC(C)Oc1cccc(C(=O)NC(=S)Nc2ccc(N3CCN(C)CC3)cc2)c1,103%,45µM*,5%
CC1CCCC(C)N1/N=C/c1ccc(C(=O)O)cc1 (configuration not stated),-4%,-8%,-1%
COc1ccc(NC(=O)CS(=O)(=O)Cc2nc(-c3ccc(C)cc3)oc2C)cc1,-4%,-33%,-1%
SMILES,AmpC inh no detg,Sm TGR inh,AmpC detergent
COc1ccc(C2C(C(=O)c3sc(C)nc3C)=C(O)C(=O)N2CCN(C)C)cc1OC (configuration not stated),-20%,-31%,-12%
Oc1ccc2ccccc2c1C1Nc2cccc3cccc(c23)N1,-33%,-35%,2%
Cc1ccc(Cl)c(OCC(=O)Nc2cc(S(=O)(=O)N3CCOCC3)ccc2N2CCCC2)c1,144%,-8%,-3%
COc1ccc(S(=O)(=O)Cc2ccc(C(=O)N3CCN(c4ccccn4)CC3)o2)cc1,6%,0%,-6%
Cc1ccccc1OCc1nc2ccccc2c(=O)n1/N=C/c1c[nH]c2ccccc12,-48%,6%,?
CCOc1cc2c(cc1OCC)C(CC(=O)OC)N(C(=O)Nc1cc(OC)ccc1OC)CC2 (configuration not stated),.,5%,19%
COCCNC(=O)CCCn1c(SCC(=O)Nc2cccc(C)c2)nc2c(sc3ccccc32)c1=O,.,-1%,-13%
O=C1NCCN(Cc2ccc(-c3ccccc3)cc2)C1CC(=O)N1CCN(CCO)CC1 (configuration not stated),109%,3%,4%
O=c1c(C(c2ccc(Br)cc2)c2c(O)nc3n(c2=O)CCCS3)c(O)nc2n1CCCS2,-16%,2µM*,6%
